Legend:
Assay in all cases: cross-link between two proteins; cross-linking mass spectrometry
[1] = target: Small ribosomal subunit protein eS4, X isoform (UniProt P62701)
[2] = target: Small ribosomal subunit protein uS19 (UniProt P62841)
[3] = target: Small ribosomal subunit protein uS4 (UniProt Q6ZWN5)
Syntaxin-1B = Syntaxin-1B (UniProt P61264)
Tubulin alpha-1C chain = Tubulin alpha-1C chain (UniProt Q9BQE3)
Tubulin beta-2A chain = Tubulin beta-2A chain (UniProt Q7TMM9)
[4] = target: Ubiquitin-like FUBI-ribosomal protein eS30 fusion protein (UniProt P62861)
[5] = target: Ubiquitin-ribosomal protein eS31 fusion protein (UniProt P62979)
[6] = target: cAMP-dependent protein kinase catalytic subunit beta (UniProt P68181)
[7] = target: cAMP-dependent protein kinase type II-beta regulatory subunit (UniProt P31324)
cAMP-dependent protein kinase type II-beta regulatory subunit, sequence (P31324 whole entry): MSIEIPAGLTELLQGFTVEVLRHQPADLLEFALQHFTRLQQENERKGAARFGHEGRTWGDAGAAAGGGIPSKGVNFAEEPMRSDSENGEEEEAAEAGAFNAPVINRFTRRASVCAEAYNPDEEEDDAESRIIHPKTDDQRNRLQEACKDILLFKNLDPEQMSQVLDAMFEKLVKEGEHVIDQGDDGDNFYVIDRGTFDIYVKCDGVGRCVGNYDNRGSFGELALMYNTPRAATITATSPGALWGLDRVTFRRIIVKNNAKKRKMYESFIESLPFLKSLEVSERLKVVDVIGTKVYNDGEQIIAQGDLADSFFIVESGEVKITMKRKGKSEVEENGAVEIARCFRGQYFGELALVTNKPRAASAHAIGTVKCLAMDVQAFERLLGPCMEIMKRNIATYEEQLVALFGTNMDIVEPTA

Syntaxin-1B, sequence (P61264 whole entry): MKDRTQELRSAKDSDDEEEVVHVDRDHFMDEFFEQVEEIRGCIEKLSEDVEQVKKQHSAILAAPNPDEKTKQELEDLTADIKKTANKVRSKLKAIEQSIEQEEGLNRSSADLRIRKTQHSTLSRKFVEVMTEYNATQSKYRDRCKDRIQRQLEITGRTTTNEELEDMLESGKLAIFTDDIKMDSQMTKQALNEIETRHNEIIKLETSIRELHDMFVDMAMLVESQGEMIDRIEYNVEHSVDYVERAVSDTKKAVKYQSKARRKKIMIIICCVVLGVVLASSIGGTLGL
cAMP-dependent protein kinase type II-alpha regulatory subunit, P12367, sequence (P12367 whole entry): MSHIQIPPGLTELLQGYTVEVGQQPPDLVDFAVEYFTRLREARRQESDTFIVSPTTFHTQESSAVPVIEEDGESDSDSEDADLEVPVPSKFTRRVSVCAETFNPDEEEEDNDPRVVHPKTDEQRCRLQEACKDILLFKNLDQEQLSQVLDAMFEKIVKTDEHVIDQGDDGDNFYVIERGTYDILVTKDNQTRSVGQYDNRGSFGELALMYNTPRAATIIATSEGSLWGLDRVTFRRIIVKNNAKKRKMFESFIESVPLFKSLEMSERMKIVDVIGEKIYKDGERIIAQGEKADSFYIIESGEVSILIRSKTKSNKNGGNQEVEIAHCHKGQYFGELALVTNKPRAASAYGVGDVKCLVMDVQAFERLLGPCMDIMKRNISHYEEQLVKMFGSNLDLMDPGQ
Syntaxin-1A, O35526, sequence (O35526 whole entry): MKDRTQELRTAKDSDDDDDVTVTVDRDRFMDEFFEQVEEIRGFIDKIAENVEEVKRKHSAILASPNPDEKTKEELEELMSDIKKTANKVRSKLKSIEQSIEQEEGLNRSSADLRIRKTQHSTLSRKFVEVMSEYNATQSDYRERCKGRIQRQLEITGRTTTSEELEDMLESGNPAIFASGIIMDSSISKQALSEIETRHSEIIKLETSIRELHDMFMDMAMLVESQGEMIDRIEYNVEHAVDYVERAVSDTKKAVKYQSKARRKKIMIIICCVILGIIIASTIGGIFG
Tubulin alpha-1A chain, P68369, sequence (P68369 whole entry): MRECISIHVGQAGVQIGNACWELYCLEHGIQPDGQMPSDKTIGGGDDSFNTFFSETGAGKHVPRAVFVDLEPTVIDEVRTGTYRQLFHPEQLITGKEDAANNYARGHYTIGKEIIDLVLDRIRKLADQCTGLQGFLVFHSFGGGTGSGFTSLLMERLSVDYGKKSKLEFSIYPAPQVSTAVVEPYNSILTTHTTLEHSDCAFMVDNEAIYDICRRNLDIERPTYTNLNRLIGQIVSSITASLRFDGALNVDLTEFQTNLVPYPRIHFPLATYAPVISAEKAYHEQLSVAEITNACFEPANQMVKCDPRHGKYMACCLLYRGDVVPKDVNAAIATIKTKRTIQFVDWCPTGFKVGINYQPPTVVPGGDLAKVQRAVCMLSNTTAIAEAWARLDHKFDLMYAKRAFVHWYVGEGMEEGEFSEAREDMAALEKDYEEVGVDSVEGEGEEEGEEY
Tubulin beta-2A chain, sequence (Q7TMM9 whole entry, the tested form may be a part): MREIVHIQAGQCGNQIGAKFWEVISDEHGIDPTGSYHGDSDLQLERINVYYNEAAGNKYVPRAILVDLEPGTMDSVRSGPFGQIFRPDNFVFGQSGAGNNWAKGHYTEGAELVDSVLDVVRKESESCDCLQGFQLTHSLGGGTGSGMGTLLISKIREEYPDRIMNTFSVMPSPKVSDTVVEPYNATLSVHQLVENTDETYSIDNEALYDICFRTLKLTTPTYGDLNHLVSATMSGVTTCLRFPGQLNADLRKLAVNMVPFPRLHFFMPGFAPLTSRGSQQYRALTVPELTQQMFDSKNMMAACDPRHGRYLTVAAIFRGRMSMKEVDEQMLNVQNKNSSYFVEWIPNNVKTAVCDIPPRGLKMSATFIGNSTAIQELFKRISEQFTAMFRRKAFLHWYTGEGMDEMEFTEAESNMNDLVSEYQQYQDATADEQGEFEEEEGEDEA

“Small ribosomal subunit protein uS4, P46781” was tested, and the “listed as a hit” value [1] was “yes”.

For “Small ribosomal subunit protein uS13, P62269”, the “listed as a hit” value [2] was “yes”.

With “Small ribosomal subunit protein uS5, P25444” the “listed as a hit” value [3] was “yes”.

“Small ribosomal subunit protein eS4, P62702” was tested, and the “listed as a hit” value [3] was “yes”.

In the case of Syntaxin-1A, O35526, the “listed as a hit” value (Syntaxin-1B) is reported as “yes”.

In the case of L-lactate dehydrogenase A chain, P00338, the “listed as a hit” value (Tubulin alpha-1C chain) is reported as “yes”.

With Tubulin alpha-1A chain, P68369 the “listed as a hit” value (Tubulin beta-2A chain) was “yes”.

“Small ribosomal subunit protein uS3, P23396” was tested, and the “listed as a hit” value [4] was “yes”.

For “Small ribosomal subunit protein eS7, P62081”, the “listed as a hit” value [5] was “yes”.

“Small ribosomal subunit protein uS15, P62277” was tested, and the “listed as a hit” value [5] was “yes”.

“cAMP-dependent protein kinase catalytic subunit alpha, P05132” was tested, and the “listed as a hit” value [6] was “yes”.

“cAMP-dependent protein kinase type II-alpha regulatory subunit, P12367” was tested, and the “listed as a hit” value [7] was “yes”.

Source: publication PMC11024108
